Whole data set: some 39,000 sequences, median “fluorescence intensity (a.u.)” near 4,300, cut for the highest 2% near 39,000. This is one part of a sample in which the highest values are shown more often than they occur.

The assay has as its target T1, OsSMF1 (Oryza sativa, UniProt Q6ZLB0 1-436).
T1 sequence: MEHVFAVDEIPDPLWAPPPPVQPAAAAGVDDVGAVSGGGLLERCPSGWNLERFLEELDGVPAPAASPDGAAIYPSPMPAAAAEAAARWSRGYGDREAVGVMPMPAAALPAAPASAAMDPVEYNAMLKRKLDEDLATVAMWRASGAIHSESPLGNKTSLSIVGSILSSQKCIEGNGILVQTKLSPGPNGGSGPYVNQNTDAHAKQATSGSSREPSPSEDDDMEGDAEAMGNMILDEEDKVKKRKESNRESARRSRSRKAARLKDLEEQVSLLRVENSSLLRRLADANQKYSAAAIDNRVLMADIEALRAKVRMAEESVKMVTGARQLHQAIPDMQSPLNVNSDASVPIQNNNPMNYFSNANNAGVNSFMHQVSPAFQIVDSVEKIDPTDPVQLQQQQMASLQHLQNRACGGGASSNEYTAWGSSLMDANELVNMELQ
The assay can be described thus: protein-binding microarray (RPBM); PBS, 2% BSA, 51.3 ng/ul salmon testes DNA, 50 uM zinc acetate, 200 nM TF, 25 C, 1 h; high values mean tight binding. To be noted: protein: recombinant; tags: N-terminal polyhistidine and DsRed monomer fusion (pET32a); chain copies: 2; label: CyDye5-dUTP incorporated in the synthesized complementary strand; 3' TTTTT single-stranded linker to array surface; dsDNA, one strand shown. An outline of the steps:
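Polyhistidine-tagged DsRed fusions of transcription factors, joined at the N-terminus, were expressed in E. coli BL21-CodonPlus and isolated on Ni–NTA. They were incubated at 200 nM for 1 h at 25 °C on a custom Agilent array, double-stranded and BSA-blocked, in PBS with 2% BSA, salmon testes DNA and 50 µM zinc acetate. The binding signal is per-feature fluorescence intensity (arbitrary units) read on an Axon 4000B scanner after washing.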
With “TCAATAATGTGTGCGTGACCTGGGCAAGTGGCGGTAGCAACGGAGTCACCTAGTGCAG”, the binding signal was 3540 fluorescence intensity (a.u.).
As for “ATTGTTTAGTATTGCGTTATGTTATGTTACTTTTGATACACGGAGTCACCTAGTGCAG”, the figure is 14400 fluorescence intensity (a.u.); as for “ATTAGTATTCCCTCCCATCATTAATATATGACGTTAGTGTCGGAGTCACCTAGTGCAG”, 4550 fluorescence intensity (a.u.); as for “CGCCGCTGCCGCCAAACCGTCGGTGGAGAAGGCCTACCGGCGGAGTCACCTAGTGCAG”, 59200 fluorescence intensity (a.u.).
The value for “CCCACGTGAGTAAGCTCCTCCCTGCTGGTTTGATTCCCTTCGGAGTCACCTAGTGCAG” was 4650 fluorescence intensity (a.u.); that for “AGCCGCGGTCACGCACGCCACGCGTTCGATCGATCGATCACGGAGTCACCTAGTGCAG” was 4120 fluorescence intensity (a.u.); that for “GGGCCAAATTTTATCGAGAAGATTAGACACGAGTATGGGCCGGAGTCACCTAGTGCAG” was 47600 fluorescence intensity (a.u.).
The value for “CCCTGGGTGGTTTTGGAGGTGGTTTTGGTTGACGTGGCGCCGGAGTCACCTAGTGCAG” was 21400 fluorescence intensity (a.u.); that for “GGGCGGAGCTGGTGCGGAGGGTGGCGTGGCAGCTCGAGGACGGAGTCACCTAGTGCAG” was 5260 fluorescence intensity (a.u.).
Turning to “GATCAGATCGCACGCTGAGACGTATAGACGACGTGGGTCCCGGAGTCACCTAGTGCAG”, the binding signal was 4650 fluorescence intensity (a.u.).
The value for “GATGGTAGGTATGCATATGACGCATATCCTACCTGACGGACGGAGTCACCTAGTGCAG” was 3450 fluorescence intensity (a.u.); that for “TCGATTCCAGCTGTGGCACCCATAGAGAAATGAGCCCGTCCGGAGTCACCTAGTGCAG” was 56300 fluorescence intensity (a.u.).
As for “GCGCCGTCGTCGTCGCTGCCGTGGCGCCGCCGCGGCCACCCGGAGTCACCTAGTGCAG”, the figure is 6800 fluorescence intensity (a.u.); as for “GCGGTGGCGGTTGGGGTGGCGAGTGGGGAGGAGGAGGCGGCGGAGTCACCTAGTGCAG”, 5880 fluorescence intensity (a.u.).
As for “GGTGTGTATTGACGCACCACGTATGTCTATCTTCTTTCGTCGGAGTCACCTAGTGCAG”, the figure is 3820 fluorescence intensity (a.u.).
Regarding “TGATGGCCGGTGATCAGTGGCATGTGCATGTTATATTATTCGGAGTCACCTAGTGCAG”, the binding signal is 3260 fluorescence intensity (a.u.).
“CGAGACTGACAAGGCATTCCAGACACTTAAACAAGCACTGCGGAGTCACCTAGTGCAG”: the binding signal is 3350 fluorescence intensity (a.u.).
The value for “CTGGACAGGAAGCAAAGCTCCTGACACGCCCAGCCGTCCCCGGAGTCACCTAGTGCAG” was 3220 fluorescence intensity (a.u.); that for “TTACTGGTGATATTTATTTTGACAAGTGCTTTTATTTGTACGGAGTCACCTAGTGCAG” was 3930 fluorescence intensity (a.u.).
The value for “TTAGATGAAACCACGATTTGTCAAAATGCATCCAAAACTTCGGAGTCACCTAGTGCAG” was 43100 fluorescence intensity (a.u.); that for “TTTCTTTTCAGACGATGACGTCACACCGTTCTTCATGTATCGGAGTCACCTAGTGCAG” was 12300 fluorescence intensity (a.u.).
As for “AAAAGTAATTTATAAATAAAATTTCTATATACGTGTTCTTCGGAGTCACCTAGTGCAG”, the figure is 3220 fluorescence intensity (a.u.); as for “CTTAATTAATTATACACACAAACATTCCCTCCAATGCATGCGGAGTCACCTAGTGCAG”, 3760 fluorescence intensity (a.u.).
